Data: PubChem BioAssay AID1159580 (chemical genetic matrix, 2015)
Values joined by “and” are separate entries in the source; they are usually repeats but may differ in a detail not shown here. Equal values may be shown once. Hit rate of the full screen: of about 5,500 compounds, about 2,000 (36%) were called active. About 18% were inconclusive and are not listed. Cut-off read from the data, not from the text of the source: active = normalized growth mostly below about 0.91 (no sharp cut-off); inconclusive = no clear call, values can overlap the other calls; inactive = mostly above about 0.92. This is one part of the list.

Assay: chemical genetic growth profiling, strain panel (AID 1159580);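 note: tested at 20 µM; growth read once vehicle control cultures reached saturation at 30 °C; 1 = growth at the plate median or of vehicle wells; lower values mean less growth of the strain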
Conditions: S. cerevisiae deletion strains, growth OD

Measured: normalized growth

C[N+](C)(C)CC(=O)[O-]
inactive: locus YAL013W, strain DEP1, active compounds read low 0.992 | locus YAL021C, strain ccr4, active compounds read low 0.993 | locus YAL026C, strain drs2, active compounds read low 0.983 | locus YAL030W, strain snc1, active compounds read low 1 | locus YBL061C, strain skt5, active compounds read low 0.978 | locus YBR009C, strain hhf1, active compounds read low 1 | locus YBR021W, strain FUR4, active compounds read low 1.16 | locus YBR023C, strain chs3, active compounds read low 0.998 | locus YBR171W, strain sec66, active compounds read low 0.981 | locus YBR229C, strain ROT2, active compounds read low 0.993 | locus YBR231C, strain swc5, active compounds read low 0.969 | locus YBR279W, strain paf1, active compounds read low 0.997 | locus YCL011C, strain gbp2, active compounds read low 0.982 | locus YCL016C, strain dcc1, active compounds read low 1 | locus YCL029C, strain bik1, active compounds read low 0.982 | locus YCL061C, strain MRC1, active compounds read low 0.972 | locus YCL069W, strain vba3, active compounds read low 0.997 | locus YCR088W, strain abp1, active compounds read low 0.996 | locus YDL005C, strain med2, active compounds read low 0.959 | locus YDL035C, strain GPR1, active compounds read low 0.994 | locus YDL040C, strain nat1, active compounds read low 0.988 | locus YDL074C, strain BRE1, active compounds read low 0.949 | locus YDL101C, strain DUN1, active compounds read low 0.998 | locus YDL134C, strain PPH21, active compounds read low 1.01 | locus YDL185W, strain tfp1, active compounds read low 0.95 | locus YDL192W, strain arf1, active compounds read low 0.985 | locus YDR001C, strain nth1, active compounds read low 0.957 | locus YDR069C, strain doa4, active compounds read low 0.955 | locus YDR101C, strain arx1, active compounds read low 0.969 | locus YDR137W, strain rgp1, active compounds read low 1.02 | locus YDR150W, strain NUM1, active compounds read low 0.981 | locus YDR159W, strain sac3, active compounds read low 0.978 | locus YDR162C, strain NBP2, active compounds read low 0.996 | locus YDR195W, strain ref2 0.974 | locus YDR297W, strain sur2, active compounds read low 0.994 | locus YDR318W, strain mcm21, active compounds read low 0.992 | locus YDR334W, strain swr1, active compounds read low 0.939 | locus YDR335W, strain msn5, active compounds read low 0.964 | locus YDR388W, active compounds read low 0.997 | locus YDR392W, strain spt3, active compounds read low 1 | locus YDR502C, strain sam2, active compounds read low 0.986 | locus YEL003W, strain gim4, active compounds read low 0.99 | locus YEL037C, strain rad23, active compounds read low 0.989 | locus YEL061C, strain CIN8 (second series), active compounds read low 0.992 | locus YEL061C, strain CIN8, active compounds read low 0.996 | locus YER015W, strain faa2, active compounds read low 0.993 | locus YER016W, strain bim1, active compounds read low 1.02 | locus YER110C, active compounds read low 0.985 | locus YER111C, strain swi4, active compounds read low 0.992 | locus YER155C, strain BEM2 (second series), active compounds read low 0.987 | locus YER155C, strain BEM2, active compounds read low 0.996 | locus YER167W, strain BCK2, active compounds read low 0.993 | locus YFR010W, strain ubp6, active compounds read low 0.958 | locus YGL078C, strain dbp3, active compounds read low 0.998 | locus YGL086W, strain mad1, active compounds read low 1.01 | locus YGL167C, strain pmr1, active compounds read low 0.978 | locus YGL173C, strain kem1, active compounds read low 1 | locus YGL227W, strain vid30, active compounds read low 0.968 | locus YGL240W, strain doc1, active compounds read low 0.981 | locus YGL248W, strain PDE1, active compounds read low 0.989 | locus YGL253W, strain hxk2, active compounds read low 0.962 | locus YGR078C, strain PAC10, active compounds read low 0.955 | locus YGR135W, strain pre9, active compounds read low 0.984 | locus YGR229C, strain SMI1, active compounds read low 0.979 | locus YGR252W, strain gcn5, active compounds read low 1.19 | locus YHR013C, strain ard1, active compounds read low 0.992 | locus YHR027C, strain rpn1, active compounds read low 0.983 | locus YHR030C, strain SLT2, active compounds read low 0.993 and 0.982 | locus YHR079C, strain IRE1 (second series), active compounds read low 0.982 | locus YHR079C, strain IRE1, active compounds read low 0.989 | locus YHR094C, strain hxt1, active compounds read low 0.973 | locus YHR129C, strain ARP1, active compounds read low 0.994 | locus YHR142W, strain chs7, active compounds read low 0.963 | locus YHR200W, strain rpn10, active compounds read low 0.978 | locus YIL066C, strain RNR3, active compounds read low 0.983 | locus YIL073C, strain SPO22, active compounds read low 0.94 | locus YIL125W, strain kgd1, active compounds read low 0.988 | locus YIR030C, strain dcg1, active compounds read low 0.994 | locus YJL092W, strain hpr5, active compounds read low 0.989 | locus YJL095W, strain BCK1 (second series), active compounds read low 0.979 | locus YJL095W, strain BCK1, active compounds read low 0.987 and 0.995 | locus YJL115W, strain asf1, active compounds read low 0.966 | locus YJL129C, strain trk1, active compounds read low 0.958 | locus YJL134W, strain LCB3, active compounds read low 1 | locus YJL154C, strain vps35, active compounds read low 0.963 | locus YJL164C, strain tpk1, active compounds read low 1.01 | locus YJL166W, strain qcr8, active compounds read low 0.978 | locus YJL168C, strain set2, active compounds read low 0.992 | locus YJL187C, strain SWE1 (second series), active compounds read low 0.988 | locus YJL187C, strain SWE1, active compounds read low 0.964 | locus YJR043C, strain POL32, active compounds read low 0.998 | locus YJR066W, strain TOR1, active compounds read low 0.948
